The text below walks through data of PubChem BioAssay.

“And” between values parts separate entries of the source, which are not always exact repeats. Equal values may be shown once. More than one record can exist for a structure, and the calls need not agree. The source made the active and inactive calls.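 How the source made its calls, unless noted: active means inhibition at or above 50% relative to wild type and mutant plate controls; inactive means inhibition below 50%.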

A short description of experiment [1]: inhibitors of TNFa-induced NFkB p65 translocation, primary screen, imaging, HUVEC, MLSMR starter and 10KST1 sets (AID 438;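 active means inhibition above 20% together with a positive visual image hit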;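 further: compound added about 3h40 before a 20 min TNFalpha stimulation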;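 on inhibition: signal is the nuclear over cytoplasmic p65 intensity ratio per well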). The conditions noted are these: HUVEC TNFa-induced p65 nuclear translocation; cell count: measured here: nuclei count (cytotoxicity indicator), at 2.08 µM; inhibition: at 2 µM, stronger effect = higher value, 0% TNFa-plus-vehicle, 100% no-TNFa wells.

Experiment [2] can be described thus: inhibitors of mutant huntingtin aggregation, primary screen, imaging, exon1htt(103Q)mCFP cells, high-content imaging (AID 483;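 active means visual image review flags a hit and inhibition of aggregation exceeds 20%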;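 further: compound exposure lasted 3 days before fixation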;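 on nuclei count: percent of the per-plate median nuclei count of sample wells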). Particulars: exon1htt(103Q)mCFP cell line, aggregate imaging, at 2 µM; inhibition of aggregation: stronger effect = higher value; nuclei count: measured here: cell count, toxicity.
The nature of experiment [3]: inhibitors of E-selectin induction by TNFa, primary screen, imaging, HUVEC, immunofluorescence, MLSMR starter and 10KST1 sets (AID 487;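 active means visually confirmed hit in the image check and inhibition above 20%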;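 on inhibition: signal is fraction of cell area covered by stained E-selectin grains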;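 on nuclei count: 100% = median nuclei count of all wells on the same plate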). Particulars: HUVEC TNFalpha-induced E-selectin immunofluorescence imaging, at 2 µM; inhibition: stronger effect = higher value; nuclei count: measured here: cell number, toxicity.
Experiment [4] in a line: DUSP6 inhibitors restoring Erk phosphorylation by chemical complementation, primary imaging in DUSP6-transfected HeLa (AID 609;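 active means compounds giving at least 50% inhibition in the cell-based MKP-3 phosphatase rescue imaging test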;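 on inhibition: phospho-Erk level distribution per well compared with pooled transfected vehicle control wells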). The conditions noted are these: HeLa MKP-3 transfected, phospho-Erk imaging KS statistic, at 10 µM, cells stimulated with TPA for 15 min.
For experiment [5], the target named is Dual specificity protein phosphatase 6 (Homo sapiens) (UniProt Q16828). The description is as above. Particulars: HeLa MKP-3 transfected, phospho-Erk imaging KS statistic; at 10 µM; stronger effect = higher value; cells stimulated with TPA for 15 min.
The target of experiment [6] is Voltage-gated potassium channel subunit beta-2 (Rattus norvegicus) (UniProt P62483). Put plainly: KvBeta enzyme negative modulators, primary screen, biochemical, NADPH fluorescence (AID 622;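 active means fluorescence slope higher than the sample average by over 3 SD, cut at about -0.22 in these data, passing the limit was not always enough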;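 further: slope of raw intensity against log time taken from 70 to 1610 s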). The conditions noted are these: recombinant KvBeta, 4-cyanobenzaldehyde reduction, at 10 µM, stronger effect = higher value.
The target is the same in experiment [7]. As to the kind of experiment: KvBeta positive modulators, primary screen, biochemical, NADPH fluorescence (AID 623;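 active means NADPH fluorescence slope more negative than the mean of all samples by about 3 SD, 99.7% confidence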;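 further: fluorescence intensity change per second fitted from 20 to 320 s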). The conditions noted are these: Recombinant KvBeta, NADPH fluorescence decrease slope, 10 min; at 10 µM; stronger effect = lower value.
Experiment [8] has as its target Alpha-2C adrenergic receptor (Homo sapiens) (UniProt P18825). As to the kind of experiment: modulators of alpha2C/GIRK thallium flux, primary screen, cell-based, HEK293 alpha2C/GIRK1/2 (AID 624;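 active means fluorescence slope after compound addition differing from the mean of all screened samples at 99.7% confidence, in either direction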;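 further: slope of fluorescence ratio to pre-addition baseline per second over 15 to 24 s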). Particulars: thallium flux BTC fluorescence, at 10 µM, actives lie on both sides.
A short description of experiment [9]: inhibitors of larval lipid processing in zebrafish, primary screen, whole organism, PED6 fluorescence, gall bladder and intestine (AID 686;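 active means a full or partial loss of lipid-probe fluorescence in the fish gall bladder, intestine or both, judged by eye; inactive means no fluorescence loss, or compound toxic to the fish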;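 further: larvae 5 to 7 days old with five fish per well; signal comes from phospholipase A2 cleavage of quenched PED6 carried via bile; overnight exposure to compound and PED6 before scoring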). Particulars: Zebrafish larvae PED6 lipid processing, fluorescence scoring; screened at 20 µM (by protocol).
Experiment [10] in a line: inhibitors of Chlamydomonas gravitaxis, primary screen, whole organism, Chlamydomonas reinhardtii, WT vs cilia-less mutant, absorbance, 96-well (AID 463189).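 Further: 0% = wild type cc124 cells in DMSO and 100% = ciliumless bld1 mutant cells.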 The conditions noted are these: OD600 absorbance, 2 days, at 10 µM, stronger effect = higher value.
Experiment [11] can be described thus: inhibitors of Sendai virus-induced IRF3 signaling, primary screen, TLR/RLR signaling modifier project, cell-based, Sendai virus stimulus, luciferase, 10K MLSCN set (AID 602276;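 active means inhibition at or above 50% at 10 µM; inactive means inhibition below 50%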;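 further: firefly luciferase from ISG56 promoter only with Renilla not read in this screen; 0% = Sendai virus plus DMSO and 100% = medium plus DMSO without virus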). The conditions noted are these: HEK293 RL24 IRF3 luciferase reporter, at 10 µM, stronger effect = higher value. (A reporter such as luciferase makes a cellular process visible.)
The nature of experiment [12]: inhibitors of poly I:C-induced TLR3 signaling, primary screen, cell-based, poly I:C stimulus, luciferase, 10K MLSCN set (AID 602277;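 active means inhibition of the reporter signal at or above 50%; inactive means inhibition below 50%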). The conditions noted are these: HEK293-TLR3 RL24 IRF3 luciferase reporter, at 10 µM, stronger effect = higher value.
[13] abbreviates: measured here: cell density z-score.
The mark [14] stands for this setting: measured here: nuclear c-Myc green intensity z-score.
[15] abbreviates: measured here: nuclear pErk red intensity z-score, stronger effect = higher value.

Voltage-gated potassium channel subunit beta-2 (Rattus norvegicus), sequence (P62483 whole entry, looked up): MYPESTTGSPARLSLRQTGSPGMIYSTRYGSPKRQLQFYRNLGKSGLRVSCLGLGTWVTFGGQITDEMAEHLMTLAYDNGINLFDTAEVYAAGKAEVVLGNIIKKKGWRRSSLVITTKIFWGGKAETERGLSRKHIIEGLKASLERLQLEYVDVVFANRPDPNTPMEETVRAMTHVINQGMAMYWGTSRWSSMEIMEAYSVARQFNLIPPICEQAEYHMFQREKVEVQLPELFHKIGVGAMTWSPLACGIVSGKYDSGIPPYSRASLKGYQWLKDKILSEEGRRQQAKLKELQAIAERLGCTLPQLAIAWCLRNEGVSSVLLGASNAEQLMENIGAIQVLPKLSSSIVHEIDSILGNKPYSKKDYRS
Alpha-2C adrenergic receptor (Homo sapiens), sequence (P18825 whole entry, looked up): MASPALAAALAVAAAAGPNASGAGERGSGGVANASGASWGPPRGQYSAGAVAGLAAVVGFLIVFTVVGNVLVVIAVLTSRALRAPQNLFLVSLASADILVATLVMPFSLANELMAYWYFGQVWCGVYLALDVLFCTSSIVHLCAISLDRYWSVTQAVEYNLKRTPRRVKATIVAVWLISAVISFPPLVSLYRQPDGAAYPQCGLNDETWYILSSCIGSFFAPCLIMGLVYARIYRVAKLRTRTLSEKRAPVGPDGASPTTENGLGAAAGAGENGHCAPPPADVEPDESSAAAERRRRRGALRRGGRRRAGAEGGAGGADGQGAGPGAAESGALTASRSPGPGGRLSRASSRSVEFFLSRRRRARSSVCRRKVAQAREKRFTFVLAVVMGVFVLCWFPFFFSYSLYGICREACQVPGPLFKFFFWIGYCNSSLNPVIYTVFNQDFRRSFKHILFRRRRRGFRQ
Dual specificity protein phosphatase 6 (Homo sapiens), sequence (Q16828 whole entry, looked up): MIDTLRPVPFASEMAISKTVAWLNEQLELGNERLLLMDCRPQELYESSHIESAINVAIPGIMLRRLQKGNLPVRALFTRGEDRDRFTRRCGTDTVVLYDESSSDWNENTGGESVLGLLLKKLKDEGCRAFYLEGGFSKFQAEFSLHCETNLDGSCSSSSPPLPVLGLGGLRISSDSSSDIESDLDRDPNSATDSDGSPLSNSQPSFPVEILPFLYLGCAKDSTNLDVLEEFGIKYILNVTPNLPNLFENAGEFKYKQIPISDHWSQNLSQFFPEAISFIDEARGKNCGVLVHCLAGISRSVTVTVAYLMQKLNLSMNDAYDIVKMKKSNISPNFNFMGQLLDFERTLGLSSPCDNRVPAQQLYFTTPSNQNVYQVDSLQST

As usually defined, the inhibition is the relative decrease from the control value, in per cent. Consider `O=C(NCCO)c1cccc2c1C(=O)c1ccccc1-2`, for which, in experiment [1], the cell count is 511. In addition, the inhibition is -13.6% (inactive) in experiment [1]; -95.8% (inactive) in experiment [3]; 7.73% (inactive) in [5]; 31.9% (inactive) in experiment [10]; 4.9% (inactive) in experiment [11]; -1.91% (inactive) in [12]. Further, the inhibition of aggregation in [2] was 9.3% (inactive). Moreover, the nuclei count was found to be 91.4% in experiment [2] and 137% in experiment [3]. The values for the z-score in [4] (setting [13]), in experiment [4] (setting [14]) and in experiment [4] (setting [15]) were -0.677, 1.11 and 1.88, respectively. Moreover, the fluorescence slope in [6] is -0.517 (inactive). Also, the NADPH fluorescence slope in experiment [7] was -5.1e-05 (inactive). The slope in [8] is 0.00471 (inactive). The result in experiment [9] was inactive.
For `C[C@@H]1C[C@H]2[C@@H]3CCC4=CC(=O)C=C[C@]4(C)[C@@]3(F)[C@@H](O)C[C@]2(C)[C@@]1(O)C(=O)COP(=O)(O)O`, in [1], the cell count was determined as 525. Moreover, the inhibition in experiment [1] is -10.3% (inactive); in experiment [3] it was -15.3% (inactive); in [5] it was 25.1% (inactive); in experiment [10], 31.6% (inactive); in [11], -1.94% (inactive); in experiment [12], 31.9% (inactive). The inhibition of aggregation in [2] is -19.8% (inactive). In addition, the nuclei count amounted to 49.4% in [2] and 98.8% in [3]. Moreover, the z-score in [4] (setting [13]) was 0.835; in experiment [4] (setting [14]), 0.378; in [4] (setting [15]), -0.291. Further, in experiment [6], the fluorescence slope is -0.516 (inactive). Moreover, the NADPH fluorescence slope in experiment [7] was -5.2e-05 (inactive). Further, the slope in experiment [8] is 0.00437 (inactive). The compound was called inactive in [9].
With `CCCCN1C[C@H](O)[C@@H](O)[C@H](O)[C@H]1CO`, the cell count in experiment [1] came to 594. For the same compound, the inhibition in [1] was -9.5% (inactive); in experiment [3], -34.3% (inactive); in experiment [5] it was 15.3% (inactive); in [10], 22.3% (inactive); in experiment [11], 14% (inactive); in experiment [12] it was 19.6% (inactive). For the same compound, the inhibition of aggregation in experiment [2] was -4.6% (inactive). In addition, the nuclei count worked out at 109% in experiment [2] and 129% in [3]. In addition, the z-score was 0.947 in [4] (setting [13]), -0.313 in experiment [4] (setting [14]) and 0.0804 in experiment [4] (setting [15]). Moreover, in experiment [6], the fluorescence slope was -0.473 (inactive). Besides, in experiment [7], the NADPH fluorescence slope was 1.5e-05 (inactive). In experiment [8], the slope was 0.00474 (inactive). The outcome in [9] was inactive.
Consider `CC1=NN(c2ccccc2)C(=O)C1`, for which the cell count in experiment [1] came out at 619. Moreover, the inhibition was -5.9% (inactive) in [1]; -82.4% (inactive) in experiment [3]; 9.37% (inactive) in experiment [5]; 11.5% (inactive) in experiment [10]; -68.4% (inactive) in [11]; 52% (active) in [12]. In addition, the inhibition of aggregation in [2] is 2.5% (inactive). In addition, the figures for the nuclei count in [2] and in experiment [3] were 98% and 130%, respectively. Further, the z-score was 0.599 in [4] (setting [13]), -0.649 in [4] (setting [14]) and 1.01 in [4] (setting [15]). Moreover, the fluorescence slope in [6] is -0.432 (inactive). In [7], the NADPH fluorescence slope is 5.3e-06 (inactive). Also, the slope in experiment [8] is 0.00466 (inactive). For the same compound, the compound was classed as inactive in experiment [9].
Turning to `CC(C)(C)NCC(O)c1cc(O)cc(O)c1` (stereo not given), in experiment [1], the cell count was found to be 472. The inhibition in [1] was -2.4% (inactive); in experiment [3], -7% (inactive); in [5], 1.38% (inactive); in experiment [10], 6.82% (inactive) and -7.52% (inactive); in experiment [11], 7.09% (inactive); in [12] it was 35.9% (inactive). Further, in [2], the inhibition of aggregation is 21.1% (inactive). Also, the nuclei count in [2] is 89.3%; in experiment [3], 88.9%. Moreover, the z-score is 0.22 in experiment [4] (setting [13]), -3 in [4] (setting [14]) and -0.525 in experiment [4] (setting [15]). In experiment [6], the fluorescence slope is -0.472 (inactive). Besides, in experiment [7], the NADPH fluorescence slope is -6.7e-05 (inactive). Further, the slope in experiment [8] is 0.00544 (inactive). Moreover, the result in experiment [9] was inactive.
As for `C[C@]12CC[C@@H]3c4ccc(O)cc4CC[C@H]3[C@@H]1CCC2=O`, the cell count in experiment [1] was determined as 576. The inhibition in [1] is -0.3% (inactive); in experiment [3] it was -80.9% (inactive); in [5] it was 17.3% (inactive); in [10] it was -0.014% (inactive) and 40.8% (inactive); in experiment [11], 8.21% (inactive); in experiment [12] it was 34.8% (inactive). For the same compound, the inhibition of aggregation in experiment [2] was 3.1% (inactive). Also, the nuclei count in [2] was 98%; in [3] it was 120%. For the same compound, the values for the z-score in experiment [4] (setting [13]), in experiment [4] (setting [14]) and in experiment [4] (setting [15]) were -8.47, 2.04 and 2.06, respectively. In [6], the fluorescence slope was -0.463 (inactive). Further, the NADPH fluorescence slope in experiment [7] is -3.3e-05 (inactive). Also, the slope in experiment [8] is 0.00425 (inactive). Moreover, the call in [9] was inactive.
`O=C(c1cccc2ccccc12)N1CCC(N2CCN(c3ccccc3)CC2)CC1`: the cell count in experiment [1] worked out at 373. Moreover, the inhibition in [1] is -1.4% (inactive); in experiment [3], -64.1% (inactive); in [5] it was 13.2% (inactive); in [10] it was 29.4% (inactive); in experiment [11], 4.24% (inactive); in experiment [12], 21.4% (inactive). For the same compound, the inhibition of aggregation in [2] is 12.1% (inactive). Moreover, the nuclei count was determined as 95.9% in [2] and 81.4% in experiment [3]. In addition, the z-score was 0.565 in experiment [4] (setting [13]), 1.38 in experiment [4] (setting [14]) and -0.642 in experiment [4] (setting [15]). The fluorescence slope in [6] is -0.528 (inactive). Besides, the NADPH fluorescence slope in [7] was -1.2e-05 (inactive). The slope in experiment [8] is 0.00499 (inactive). Moreover, in experiment [9], the result was inactive.
On to `Nc1cccc(C(=O)O)c1`, for which the cell count in [1] is 563. Besides, the inhibition was 3.8% (inactive) in [1]; -31.1% (inactive) in [3]; 12.4% (inactive) in experiment [5]; -1.48% (inactive) in [10]; 9.57% (inactive) in experiment [11]; 34.4% (inactive) in experiment [12]. In addition, the inhibition of aggregation in experiment [2] was 28.2% (inactive). The nuclei count amounted to 59% in experiment [2] and 97.4% in [3]. Further, the z-score in experiment [4] (setting [13]) was 1.14; in experiment [4] (setting [14]), 0.242; in experiment [4] (setting [15]), -0.0201. Further, the fluorescence slope in experiment [6] was -0.462 (inactive). In experiment [7], the NADPH fluorescence slope was -4.9e-05 (inactive). Further, the slope in [8] is 0.00577 (inactive). Besides, the compound was called inactive in experiment [9].
In the case of `Cc1nc2sccn2c(=O)c1CCN1CCC(=C(c2ccc(F)cc2)c2ccc(F)cc2)CC1`, the cell count in [1] amounted to 597. Also, the inhibition in experiment [1] is -5.2% (inactive); in experiment [3], -80.7% (inactive); in [5], 27.9% (inactive); in experiment [10], 29.2% (inactive) and 168% (active); in experiment [11], 12% (inactive); in [12], -6.25% (inactive). Besides, the inhibition of aggregation in [2] is 4% (inactive). Further, the nuclei count stood at 104% in [2] and 112% in experiment [3]. In addition, the z-score in experiment [4] (setting [13]) was 0.864; in experiment [4] (setting [14]), 0.124; in [4] (setting [15]) it was -0.385. Moreover, the fluorescence slope in [6] was -0.459 (inactive). Also, the NADPH fluorescence slope in [7] is -4.2e-05 (inactive). For the same compound, the slope in experiment [8] was 0.0045 (inactive). The outcome in experiment [9] was “inactive; toxic”.
As to `Cc1nc(NS(=O)(=O)c2ccccc2)sc1NC(=O)OC(C)C`, the cell count in [1] is 364. In addition, the inhibition in [1] was -12.7% (inactive); in experiment [3], -118% (inactive); in experiment [5], 17.5% (inactive); in experiment [10], 16.7% (inactive); in [11] it was 2.77% (inactive); in experiment [12], 9.41% (inactive). In addition, in experiment [2], the inhibition of aggregation is -9.8% (inactive). The nuclei count in experiment [2] turned out to be 108%; in [3] it was 138%. For the same compound, the z-score in experiment [4] (setting [13]) was -0.163; in [4] (setting [14]), -0.612; in experiment [4] (setting [15]), 0.551. In addition, in [6], the fluorescence slope was -0.415 (inactive). In addition, the NADPH fluorescence slope in experiment [7] is 1e-05 (inactive). Also, in experiment [8], the slope is 0.00272 (inactive). For the same compound, the result in [9] was inactive.
